Source: PubChem BioAssay AID1508600 (Functional Genomics Laboratory (NCATS/FGL), 2020)
The whole screen tested about 53,000 sequences, of which about 3,700 (7%) were called active.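 The calls were made as follows: active = gene knockdowns whose robust z-score for IL-1 alpha signal is at least 2 or at most -2, so actives lie on both sides; inactive = the rest.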 Only a selection was taken, and actives are over-represented in it overall.

test: Components of the Cytosolic LPS Sensing Pathway: Gene Identification via Genome-wide siRNA Screen; conditions: RAW264.7 macrophages, IL-1a HTRF, actives lie on both sides, screened at 100 nM (by protocol), cells primed 5 h with Pam3CSK4 first;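 also: robust z of the log signal after scaling to non-targeting control siRNA wells of the plate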
In short: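 Knockdown: 100 nM siRNA, 48h, RAW264.7. Stimulation: Pam3CSK4 5 h, then LipidA via TransIT-TKO 24 h. Output: supernatant IL-1a HTRF, negative-control-normalized, log robust z-score; viability by CellTiter-Glo.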

z-score, inactive:
GGCUCUGUAUCGGAAGGCUTT against Zc3h7a 0.817
GGAGUUCUGUCCAUUUUGATT against Olfr1198 0.45
CCAUUUGAUGACAGUAAUATT against Olfr178 1.03
GGGAUCAAUGGCUACCUGUTT against Slc7a10 -0.0112
GCUGAAGCAUACAUUUGUGTT against Tas2r137 -0.226
GGAUACUGCCAUUCAUAGGTT against Cstdc2 -0.182
GGUGGUGAGCAUCUACUAUTT against Alox5 0.565
GGAUAAAAUUGAGUCUAUGTT against Was 1.81
GGUAGUAGGAGUUUCCUACTT against 4933414I15Rik 1.44
GGUGGAGGUCUGGUUUAAGTT against Gsc -0.4
GCCAGAUCUUUAUAUCCCGTT against Gdi2 -0.094
GGCUUCUGAUCUUACCUGGTT against Smim12 0.683
GCACUUACUCUUCAACGGGTT against Yae1d1 1.87
GGUUCUAUGCUGAAGGUCATT against Lhfpl2 0.358
CGGCCUUCUCUACAAAUCATT against Rbfa 0.816
GGAGGUGAAGCUCAUUGUCTT against Ildr1 -0.165
GGAAAAAGUGCAUUUAUGUTT against Prpf40a -1.16
CCAUCACUACACGAAAUUGTT against Fgf12 0.176
GGUGGAAUUCAUUUUGACATT against Dnajb6 -0.42
GGAGAGCAAAUUAAGUUCATT against Erc1 1.01
GGUCUUUGACAUUUUGAAUTT against Lrrk2 -0.295
GGAUUUGGAGCAGGUGGAUTT against Avpr1b -0.97
CCAUUACAUCAGCUUUAUUTT against Pamr1 -0.845
GGAUACAUGUGGUGCCAAUTT against Banf1 -0.529
CCCACUUUCUUUGAUAACUTT against Bcl2l11 0.585
CCCUGCAUUUGUCAAUUAUTT against Hnrnpl -0.161
UAGUGAGCAAGGAAUUGGATT against Gm20815 -0.238
GGAGCACUUUAAGUUAUACTT against Rnf225 1.73
GGCCAUAACACAAAUGUAGTT against Prpf4 0.554
GGGAGAGUUCCAUAAAUUGTT against Narf -0.728
CCAUUGACUUACUUCUAAGTT against Gimap6 0.58
GCUUCAGUGGCUACUCUUGTT against H2-M2 0.63
GGACAAAAGCAAAGAAAAGTT against R3hdm2 -0.822
GGCUUACCUGAACUUUCUGTT against Degs2 -0.381
GGAAAAUGACACAGGUAUCTT against Entpd2 -0.103
GGAGCUGUAUCGCACGAAATT against Ehd2 -0.689
GGUCAUGCUGAUCAGCGACTT against Itfg2 -0.564
GGAAACGAUGAAGAACAAATT against 4933427D06Rik -0.714
GGUGGUGAUAAGCUUCCUCTT against Olfr1417 -1.87
CGAAUAGGGAGCCAUAAGATT against Tubb6 1.66
CGGGACCUUGUUGAUAACUTT against Tmem130 0.811
GGAUACGAGACAAUGAGAATT against Kctd2 -0.404
GGCAAAAUCGUGAAAAUUCTT against Vwf -0.144
GGAUAGGGAUUGGAGAUAUTT against Stn1 0.203
GGCCAAGUGCACCAUCCUATT against Gng13 -0.852
GGGAGAAGGUAAGUGCAUGTT against Golga7b -0.343
GGGCUCCUUCCUUGAAAAGTT against Dclre1c 0.365
CCUUCUAAAUACUGAUUUGTT against Ugt2b38 0.699
CCGAAAAUGGUAAAUAACUTT against Rnf17 0.111
GGAGCUUAUCAACUACUAUTT against Cltc -0.181
GGAGCACUUAGAAAUGUCCTT against Olfr342 -0.174
GGCUGAAUCACCAGAACAUTT against Ikbke -0.644
GCUCCAGAAUAUAUUGUUCTT against Arfgap3 1.39
CGCGUGAUUGAUGUUUUACTT against Atxn10 0.793
CCUAUUCUUAACACCCUUGTT against Tfr2 0.891
CCACAGAUUACAUUUAUCCTT against Sephs1 -1.19
GGUUUCUGGAAGAAACUGGTT against Polr1a -0.927
CCGUAAGAAGGAAAACGCATT against Kcnd1 -0.506
CCAUUCUGAAUCUCUAAUCTT against Pigw 0.134
GGAGUUACCUUUCGAUAGGTT against Exoc5 0.648
UGCGGUUGAAUUCUCCCAUTT against Fbll1 -0.525
GCCACUGAUGUAAGGCUCATT against Lurap1l 0.871
CCAGGACUUACUCAGUAAUTT against Setd6 -0.72
GGCUGGUGUAAUCGAAACATT against Ttc39c 0.0501
GGUAGGUCGUCGAGAAUACTT against Prss44 0.17
GGACCUGCUCUUGGUCAUUTT against Fam118a 0.461
GGCGAUCCACAGGAACUCUTT against Tiam1 -1.23
GAAAAACUGCUGUUUUGGATT against Ly6g6d 1.87
CCAUCCAGCUUUCAUUAAATT against Nckap1l 0.508
GGGAACUCGAACAAGAAUUTT against Six1 1.11
GGAAGUGCUGCACAUACUATT against Bnc2 -0.525
CCAAGGCCAUCUCAUUUUCTT against Olfr749 0.511
GGUGCUGAAGAAGCACCAUTT against Stat5a 0.271
CGGCCUACAACUACCCAACTT against Tekt3 1.02
GGCCUUUUCCAUAAACUUUTT against Ddx60 0.873
GGGAUUGGGUAUUUUUUAGTT against B4galt1 -0.432
GGUGUUUAAUAAUGUUGUCTT against Olfr976 -0.27
GCUUCUCAGAAGAUGUACUTT against Rgs16 -1.06
CCUAAAUCCUGCUAGGCGUTT against Cbln1 -1.03
GCCCUCGGACUGAAAACAATT against Chrm5 -0.227
GGCCAGGAAAGAUACAGGATT against Rab3c 0.486
GGCAUGACUGGACUGAAAATT against Ythdf3 -0.976
GGGAGCAACUGUGUCAAAUTT against Tspan10 1.06
GCACUUCCGACUUUUUCACTT against Mettl24 -1.69
GGUUAUCGCAUUUGGUGGUTT against Olfr1511 0.104

z-score, active:
CCACAGACUCUUAAUUAGATT against Ap3b1 -2.14
GGACCAUGAGGGAAUACAGTT against Bdkrb2 4.91
GGUUUCCUGAAGUUUUCAATT against Gnaz 3.08
GGAUCAAAAACACAUACUUTT against Adgre4 2.37
CGUGAACGUAGAGUUUUCUTT against Fcrl5 3.59
CGACUCCCACCUUUAGGAGTT against Nkx2-5 2.5
CGUGCCUGCUCAAUUAAUUTT against 1700067P10Rik 2.46
GGAAGUCAAGCAUAUUGCCTT against Sntb2 3.04
GGGUUAGCCAGAGCUCUAATT against N4bp2l1 3.03
GGAUUUUGCACUAUAACAATT against Zmat3 3.83
GGAGAUCCUCAAGGAGCAGTT against Park7 2.02
GCAUCAUGAACUCCUUUGUTT against H2bc1 -2.43
GGAACAUCAUCCACUGGAATT against Crhr1 6
GCAAAAACCUAUAGGAAAATT against Srpk2 2.27
GGUUGGACGUGGUGAAGAATT against Chtf18 -2.24
CAAUCCUCAACGAUUACAUTT against Ncor1 2.05
CGUGGACUCUAUAAUCAACTT against Map7d1 2.47
ACCAGCACGACAGAUGCUATT against Pla2g12a 3.15
GGACAUGACCAAAAGGCUGTT against Zfp706 3.84
GGUCUGGAGACAAUCAUCATT against Rnf222 -2.47
GGCAAACGAAACACUAGCATT against Cacna1d 4.94
GGAUCUUGAAGACCAAAAATT against Kazn -2.14
GGAUGGUCUUAGGAUUACGTT against Fgf15 2.04
